Out of some 48,000 compounds screened, about 13,000 (27%) showed an effect of 50% or more. Some of the results follow.
tested on: Wolbachia pipientis; assay: Anti-Wolbachia Cell-Based Screen; format: functional; design: scale not given: in the data most compounds retested in dose-response had high values; settings: 5 µM

| SMILES | Percent Effect [%] |
| --- | --- |
| CC(C)C(C)NC(=O)c1ncn2c1CN(C)S(=O)(=O)c1ccccc1-2.O=C(O)C(F)(F)F (centres undefined) | 211.3 |
| O=c1oc(-c2ccc(F)cc2)nn1CN1CCN(CC2CC2)CC1 | 89.16 |
| c1ccc(CCN2CCN(c3ccc4nncn4n3)CC2)cc1 | 80.05 |
| Cc1nc(-c2cccc(C(=O)O)c2)cc(C2CCN(C(C)C)C2)n1 (centres undefined) | -0.6305 |
| Cn1c(C(F)(F)F)nn(CCNC(=O)CSCc2ccccc2)c1=O | 0.8754 |
| Cc1oc(C(C)C)cc1C(=O)N1C[C@H]2CC[C@@H]1CN(C(=O)N(C)C)C2 | -18.45 |
| Cc1cc(NC(=O)CNC2CCCN(c3cccnn3)C2)on1 (centres undefined) | 92.8 |
| Cl.OC[C@H]1CC[C@]2(CC1)CN(Cc1ccsc1)Cc1ccccc1O2 | 114.5 |
| CC(=O)N1CCCN(C2CCCCc3ccccc32)CC1 (centres undefined) | 16.59 |
| O=C(O)C(F)(F)F.O=C(c1ccco1)N1CCC2(CCCN(c3ncccn3)C2)C1 (centres undefined) | 85.77 |
| Cc1cnc(CNC(=O)CC2CCc3ccccc32)cn1 (centres undefined) | 1.8 |
| CN(C)CCN(Cc1ccccn1)C(=O)Nc1cccc(F)c1 | 19.37 |
| CN1C[C@@H](C(=O)NC(C)(C)C)[C@@]2(COc3ccc(F)cc3C2=O)C1 | 107.1 |
| O=C(NCc1ccccn1)[C@@H]1CC[C@@H]2[C@@H](CCN2c2ncc(F)cn2)O1.O=C(O)C(F)(F)F.O=C(O)C(F)(F)F | 7.451 |
| CSc1[nH]c(=O)c(C(=O)N2CCCC2C2CCCC2)cc1C#N (centres undefined) | 90.55 |
| CNC(=O)CNC(=O)Nc1ccc(Br)c(F)c1 | -1.14 |
| O=C(O)C(F)(F)F.O=C([C@@H]1CC[C@@H]2[C@@H](CCN2Cc2cccs2)O1)N1CCCCO1 | -2.602 |
| CC(C)C[C@H](N)COc1cccc(F)c1Oc1ccccc1 | 86.38 |
| Cc1ccccc1-c1noc(C2CC(C(C)C)=NO2)n1 (centres undefined) | 10.38 |
| Cc1cc(C(=O)N[C@H]2CN(CCC(N)=O)C[C@@H]2C2CC2)sc1C | 6.856 |
| COCC(=O)NCCSCCOc1cccc(Br)c1 | 5.807 |
| COc1cc(Cl)c(C)cc1NC(=O)CNc1ccn(CC(N)=O)n1 | -71.24 |
| CC(C)(C)OC(=O)N1CC(=O)N(CCc2ccccc2)CC(O)C1 (centres undefined) | 114.6 |
| CCOCC1CN(C)Cc2cnn(CC3CCCC3)c21.O=C(O)C(F)(F)F.O=C(O)C(F)(F)F (centres undefined) | 4.173 |
| CCn1ncc2c1CCCC2NCC1=Cc2ccccc2OC1 (centres undefined) | -5.815 |
| COCCN1CCCC(c2ccnc3c(C(N)=O)cnn23)C1 (centres undefined) | 97.31 |
| CNC(=O)C(C)(C)CNC(=O)Nc1ccc(C)cn1 | -9.639 |

| SMILES | Percent Effect [%] |
| --- | --- |
| OC1CCN(c2nc(-c3ccccc3)no2)CC1 | -0.7688 |
| Cc1nn(C)c(Cl)c1C(=O)NCC1(C(N)=O)CCOCC1 | 99.78 |
| Cc1nc(-c2cc(Cl)c3c(c2)CC(CN)O3)c[nH]1 (centres undefined) | 12.8 |
| CN(Cc1ccccc1)C(=O)CN1CCCC1c1cnn(C)c1 (centres undefined) | -36.94 |
| CC(=O)NC1CCCN(c2ccc(C#N)cc2C(F)(F)F)C1 (centres undefined) | 47.21 |
| CS(=O)(=O)c1nccn1Cc1ccc(F)cc1Cl | -6.222 |
| Cc1nc(NC(=O)COCC2CC2)ccc1Br | -7.033 |
| COc1cccc(CN2CCC(c3cc(O)nc(C)n3)C2)c1.O=C(O)CC(O)(CC(=O)O)C(=O)O (centres undefined) | -8.452 |
| CCOCC1CN(C(=O)c2ccoc2)Cc2nn(C)cc21 (centres undefined) | -3.903 |
| CCc1nc(CN(C)C2CCN(Cc3ccc(C#N)cc3F)C2)no1 (centres undefined) | 1.706 |
| O=C(C1CCN(Cc2nc(-c3ccco3)no2)CC1)N1CCCC1 | 109.9 |
| Cc1cc(CNC(=O)CC2CCN(C(C)C)CC2)n(C)n1 | -16.42 |
| COc1cc(OC)c(CNC(=O)NCc2ccc(C#N)cc2)c(OC)c1 | 1.359 |
| CC(=O)NCc1ccc(-n2ccnc2C)nc1 | 28.24 |
| NC(=O)c1noc(Cn2ncc3ccccc3c2=O)n1 | -15.29 |
| OC1(c2cn(CC3CCN(C4CCSC4)CC3)nn2)CCCC1 (centres undefined) | -24.22 |
| Cc1nocc1C(=O)N1CCCC2(CCN(c3ccsc3)C2=O)C1 (centres undefined) | 2.801 |
| Cc1nc(NCCSc2cnn[nH]2)c2c(C)noc2n1 | -13.5 |
| C[C@H]1CN(C(=O)c2cccnc2)C[C@@]12CCN(CCN1CCCC1)C2=O | 107.9 |
| CCc1ccc(CNCC2CCN(CCO)CC2)cc1 | -51.45 |
| CS(=O)(=O)N1CCCC12CCCN(S(=O)(=O)c1ccc(F)cc1)C2 (centres undefined) | -4.23 |
| Cc1ccc(Cl)cc1NC(=O)Cn1cc(C(=O)O)ccc1=O | 11.02 |
| O=C(O)C(F)(F)F.O=C(O)C(F)(F)F.O=C(O)C(F)(F)F.c1ccc(Cn2cc3c(n2)C(CNCC2CCOCC2)OCC3)nc1 (centres undefined) | 3.019 |
| CCc1ncncc1C(=O)N1CCN(Cc2c(C)noc2C)CC1 | -0.7919 |
| CN(CCc1ccccn1)Cc1nccn1Cc1ccccc1 | 8.438 |
| Cc1cccc2nc(CN3CCC(Cn4ccnn4)CC3)cc(=O)n12 | -3.748 |
| CN1CC(C(=O)NC(C)(C)CNC(=O)OC(C)(C)C)CC1=O (centres undefined) | -3.275 |

Reference: ChEMBL document CHEMBL3988442, “University of Dundee, Small-Polar-MMV Screening Library” (2021)
